Source: PubChem (National Center for Advancing Translational Sciences (NCATS))
The list is not random: actives were taken first. Their share in the collection is about 4.7%.
D1 antag: blocks dopamine activation of the human D1 receptor; P21728; HEK293 TREx D1 cells, calcium flux, dopamine EC80; stronger effect = lower value; activity change, negative = inhibition, % at 10 µM; actives 3.2% (n = 360,000); AID 504652; in the data active = activity change below about -30%; note: % is set by controls: 0 for no effect and ±100 for the full control effect
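Cells carrying a force-coupled, tetracycline-inducible human D1 receptor report calcium flux. Each well gets a 10 s baseline, compound with 180 s monitoring, then an EC80 dopamine stimulus with a second 180 s kinetic read.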
D1 agonist: agonists of human D1 dopamine receptor | P21728 | actives 1% (n = 360,000) | activation, % at 2 µM | HEK293 T-REx D1 cells, calcium flux, agonist mode; note: 0% is about no effect
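Tetracycline-induced HEK293 TREx D1 cells, force-coupled to calcium signalling, were dye-loaded with a no-wash calcium kit. Compound was pin-added after a 10 s baseline. Fluorescence was read kinetically at 1 cycle/s for 180 s, with calcium rises flagged as agonism.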
D1 potentiator: potentiators of human D1 dopamine receptor; P21728; HEK293 TREx D1 cells, calcium flux, dopamine EC20 potentiation; actives 0.036% (n = 360,000); potentiation, % at 10 µM; in the data active = potentiation above about 30%; note: 0% is about no effect
TRHR PAM: allosterically enhances the human TRH receptor | P34981 | TRHR cells, fluo-8 calcium fluorescence, EC20 TRH enhancement | enhancement, % at 2 µM | actives 0.66% (n = 360,000); in the data active = enhancement above about 30%; note: 0% is about no effect
Target sequence (P34981 whole entry, looked up): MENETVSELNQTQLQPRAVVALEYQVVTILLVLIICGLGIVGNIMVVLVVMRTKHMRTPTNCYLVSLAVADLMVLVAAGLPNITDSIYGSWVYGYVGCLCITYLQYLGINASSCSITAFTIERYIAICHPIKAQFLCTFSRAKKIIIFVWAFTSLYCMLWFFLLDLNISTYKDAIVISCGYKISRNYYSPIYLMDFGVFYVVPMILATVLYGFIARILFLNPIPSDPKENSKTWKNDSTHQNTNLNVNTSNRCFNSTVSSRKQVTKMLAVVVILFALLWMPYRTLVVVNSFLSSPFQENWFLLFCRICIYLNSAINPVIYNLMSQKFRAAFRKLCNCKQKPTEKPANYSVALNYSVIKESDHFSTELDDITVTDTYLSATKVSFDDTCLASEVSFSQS
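Enhancer read-out: after compound pinning and an initial kinetic agonist-mode read, an EC20 of TRH (10 nM final) was injected and fluo-8 calcium signal (Ex 480/Em 530) followed at 1 s/cycle for 100 cycles in TRHR-expressing cells.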
TRHR agonist: activates the human TRH receptor | TRHR cells, calcium flux fluo-8, FDSS agonist mode | AID 493084 | actives 0.18% (n = 360,000) | activation, % at 2 µM; note: 0% is about no effect
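Steps: seed TRHR cells overnight; add fluo-8 no-wash Ca dye, RT 30 min–1.5 h; record 10 s baseline; pin-transfer compounds; monitor fluorescence 1 cycle/s for the agonist window. Calcium increases flag candidate agonists.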
Active calls of the source: *; · = not tested or not shown; ! = not confirmed by another sample. Cut-off read from the data, not from the text of the source, unless noted: active = activation above about 30%; inactive = the rest.

SMILES	D1 antag	D1 agonist	D1 potentiator	TRHR PAM	TRHR agonist
CCC(CO)NC(=O)C1C=C2c3cccc4[nH]cc(c34)CC2N(C)C1 (stereo unspecified)	-86.4*	24.5	-13.6	-3.0	0.4
O=P(CCl)(Nc1ccccc1)C(Cl)(Cl)Cl (stereo unspecified)	-40.9*	-0.2	1.4	-4.4	-0.1
O=C1NC(=O)C(CCc2ccncc2)(Cc2cccc(Cl)c2Cl)C(=O)N1c1ccc(Br)cc1 (stereo unspecified)	-75.7*	1.6	-9.2	2.5	0.0
Cc1c(CCN)ccc2c1[nH]c1ccccc12	-37.9*	24.9	-7.1	4.1	5.2
O=c1[nH]c(=O)n(Cc2ccc(F)cc2)c(O)c1C=Nc1ccc(Cl)cc1	-1.2	3.5	-5.0	-6.6	1.4
O=C(COc1cc(Cl)ccc1Cl)Nc1ccc(Cl)cc1C(=O)c1ccccc1	11.0	-3.0	1.1	-2.2	-0.4
C=CCN1C(=O)/C(=C/c2ccc(N3CCOCC3)o2)C(=O)NC1=S	-0.7	119.0*	-2.3	-4.2	-0.9
c1cc2n(c1)-c1c(ccc3c1OCO3)CNC2c1ccc2c(c1)OCO2 (stereo unspecified)	2.8	17.5	-12.7	3.2	0.9
Cc1ccc(CN2C3CCCC2CC(NC(=O)Nc2cccc(F)c2)C3)cc1 (stereo unspecified)	-41.6*	30.2*	-6.5	-2.3	9.1
CC(NCc1ccc(Cl)c(Cl)c1)C(O)c1ccccc1 (stereo unspecified)	-1.2	10.9	-7.5	0.4	0.0
COc1ccc(C2NCc3ccc4c(c3-n3cccc32)OCO4)cc1O (stereo unspecified)	-36.3*	54.6*	-2.9	2.0	4.6
Cc1ccc(C)c(C2(O)CC(C)N(C)CC2C)c1 (stereo unspecified)	-46.0*	1.3	-5.5	1.3	1.1
O=[N+]([O-])c1ccc(NC2CCN(Cc3ccccc3)CC2)c2ccncc12	5.1	0.9	0.2	3.3	0.1
CN1CC=C(/C=C/c2ccc(-c3ccccc3)cc2)CC1	-40.1*	23.8	1.4	-0.2	0.4
CCCC(=O)Nc1ccc(N2CCN(CC)CC2)c(Cl)c1	-41.0*	2.0	-11.9	23.2	2.0
CC(C)[C@H]1C(=O)O[C@H](C(C)C)C(=O)N(C)[C@@H](C(C)C)C(=O)O[C@H](C(C)C)C(=O)N(C)[C@@H](C(C)C)C(=O)O[C@H](C(C)C)C(=O)N1C	-32.7*	53.1*	-2.6	-10.0	2.7
O=C1NC(=O)N(c2ccccc2F)C(=O)/C1=C/c1ccc(Sc2nc3ccccc3[nH]2)o1	-10.4	116.2*	4.8	5.2	41.2*
CN1CCN(c2nc(N)cc(=O)[nH]2)CC1	-57.8*	2.0	0.9	5.7	1.6
CN1CCN(c2ccc([N+](=O)[O-])c(Sc3ccccn3)c2)CC1	-70.0*	2.7	-7.2	3.2	-0.2
COC(=O)C1=C(c2ccc(S(C)(=O)=O)cc2)C[C@@H]2CC[C@H]1N2C	11.5	0.4	-1.4	-8.2	0.0
CCOc1ccc(-n2c(O)c(C=Nc3ccc(N(CC)CC)cc3)c(=O)[nH]c2=O)cc1	0.8	17.1	-3.6	1.7	22.2
c1ccc2c(c1)CSc1ccccc1C2C1=NCCN1 (stereo unspecified)	-11.4	5.6	-0.3	5.1	-0.5
CSc1ccc(/C=C/c2nc3ccccc3c(=O)n2-c2cccc(Cl)c2C)cc1	-6.3	1.2	-0.8	0.2	0.3
O=C(Cn1ncc2c3ccccc3n(Cc3cccc(Cl)c3)c2c1=O)N1CCC2(CC1)OCCO2	0.5	7.1	6.2	4.1	1.4
COc1ccccc1Sc1ccccc1CC(C)N (stereo unspecified)	-24.7	60.0*	-1.1	8.3	-0.8
SMILES	D1 antag	D1 agonist	D1 potentiator	TRHR PAM	TRHR agonist
Cc1cc(C=C(C#N)C#N)ccc1N1CCCC1	-6.4	50.9*	-4.5	1.0	15.5
COc1ccc2c(c1OC)CN1CCc3cc4c(cc3[C@H]1C2)OCO4	-80.4*	1.2	-13.3	10.9	0.0
Cc1[nH]c2c(C(F)(F)F)cccc2c1CCN	8.3	9.0	1.9	6.3	1.8
Cc1nn(CC(C)C)c(Cl)c1C(=O)O	16.6	2.4	4.8	0.0	0.3
COc1ccc(/C=C/C2=CCN(C)CC2)cc1	-9.9	5.2	-7.2	2.3	1.8
CC(=O)Nc1ccccc1C(=O)OCC(=O)c1ccc2ccccc2c1	5.6	22.6	-7.8	-3.2	-0.7
N#Cc1cc2c(nc1SCC(=O)Nc1ccc(Cl)c(C(F)(F)F)c1)C1CCN2CC1	-10.8	4.4	-3.8	-6.2	-0.5
COC(=O)C1=C(c2ccc(OC)c(OC)c2)C[C@@H]2CC[C@H]1N2C(=O)NC(C)C	-42.2*	-1.7	5.9	4.6	-0.2
Nc1cc(Cl)c2nonc2c1[N+](=O)[O-]	-31.5*	1.3	-0.3	-3.2	0.5
COC(=O)C1C=C2c3cccc4[nH]cc(c34)CC2N(C)C1 (stereo unspecified)	-1.0	8.9	-8.2	-2.5	1.1
Cc1cc(C)cc(OCC(=O)Nc2ccc(Cl)cc2C(=O)c2ccccc2)c1	-9.2	1.0	-1.0	-6.1	-0.9
Cc1ccc(S(=O)(=O)Nc2cc(C(=O)N3CCC4(CC3)OCCO4)ccc2N2CCCCC2)cc1	0.7	2.5	-7.0	-6.4	-0.3
Cc1cccc(NC(=O)Cn2cc(C(=O)c3ccccc3)c3ccccc32)c1C	-17.7	3.8	-3.2	-5.9	1.1
Cc1cc(OCC(=O)N2CCN(CCc3ccncc3)CC2)cc(C)c1Cl	-2.3	3.9	0.9	12.8	-0.8
CC(=O)Nc1cc(C(=O)N2CCC3(CC2)OCCO3)ccc1S(=O)(=O)c1ccc(Cl)cc1	-87.2*	2.0	-2.5	4.7	0.1
CCN(CC)c1ccc(N=Cc2c(O)n(-c3ccccc3C)c(=O)[nH]c2=O)cc1	-8.3	30.9*	-2.8	2.6	14.1
Cc1[nH]c2ccc(OCc3ccccc3)cc2c1CCN	8.1	11.7	-3.4	1.4	0.2
COc1cc2c(cc1OC)C(C1c3cc4c(cc3CCN1C)OCO4)OC2=O (stereo unspecified)	6.0	1.2	-3.3	-7.2	0.6
CC(N)Cc1ccccc1Sc1ccc(O)cc1 (stereo unspecified)	-3.2	18.6	-5.2	6.4	0.4
Cc1cc(C)cc(N2C(=O)/C(=C\c3ccc(N4CCN(C)CC4)o3)C(=O)NC2=S)c1	-3.5	43.7*	-3.5	1.1	28.1
Cn1c2ccccc2c2cnn(CC(=O)N3CCC4(CC3)OCCO4)c(=O)c21	-31.5*	-0.1	-1.1	-4.7	0.1
Cc1cccc(CN2C(=O)CN=C(c3ccccc3)c3cc(Cl)ccc32)c1	-4.2	1.9	0.1	0.3	-0.5
